Bioassay records from PubChem BioAssay.
L3MBTL1 inh: inhibitors of human L3MBTL1. AID 485360. AlphaScreen L3MBTL1–H3K9me1 peptide binding. Potency, µM (series often up to 57.1 µM), inactives show top-dose activity, negative = inhibition, hits mostly inhibitors. Q9Y468. actives 0.66% (n = 230,000); also: potency is read from the fitted curve at half-maximal effect; % is scaled to controls: 0 for no effect and ±100 for the full control effect; nearly all actives have a fitted effect of over 60% in size
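AlphaScreen assay: L3MBTL1 (50 nM final) was preincubated 30 min at room temperature with biotinylated H3(1-15)K9me1 peptide (75 nM final), then 30 min with library compounds; streptavidin donor and nickel chelate acceptor beads (10 ug/mL final) added, 30 min dark.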
BAZ2B block: inhibitors of human BAZ2B bromodomain; actives 4.4% (n = 360,000); Potency, µM (titrated, usually from 114 µM), for inactives: at the highest dose activity change, negative = inhibition, most hits filed as inhibitors; AlphaScreen BAZ2B-H3K14Ac peptide displacement; Q9UIF8; also: potency is read from the fitted curve at half-maximal effect; % is scaled to controls: 0 for no effect and ±100 for the full control effect; nearly all actives have a fitted effect of over 60% in size
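Multi-concentration screen (max 110 uM) measuring displacement of acetylated histone H3 peptide from BAZ2B by AlphaScreen, using 50 nM protein, 50 nM peptide and 10 ug/mL streptavidin donor plus Ni-chelate acceptor beads.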
HP1b chromo inh: HP1-beta chromodomain-methylated histone interaction inhibition; P83916; AlphaScreen HP1-beta / biotin-H3K9me3 peptide binding; Potency, µM (titrated, usually from 114 µM), for inactives: top-dose activity change, negative = inhibition, actives largely listed as inhibitors; actives 0.56% (n = 390,000); AID 540317; also: potency is read from the fitted curve at half-maximal effect; nearly all actives have a fitted effect of over 70% in size
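AlphaScreen: HP1-beta (50 nM) preformed 30 min with biotin-H3(1-18)K9me3 peptide (50 nM) in PBS pH 7.4, 0.01% Tween-20. Compound added for 30 min at RT, then streptavidin donor/nickel chelate acceptor beads (10 ug/mL) for 30 min.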
JMJD2A Tudor: JMJD2A Tudor domain (human) inhibition; Potency, µM (top dose mostly 114 µM), for inactives: at the highest dose activity change, negative = inhibition, actives largely listed as inhibitors; actives 4.4% (n = 390,000); O75164; AlphaScreen JMJD2A-Tudor / H3K4me3 peptide binding; also: potency is read from the fitted curve at half-maximal effect; % is scaled to controls: 0 for no effect and ±100 for the full control effect; nearly all actives have a fitted effect of over 50% in size
PI5P4Ka inh: inhibitors of human PI5P4K alpha. actives 1.2% (n = 330,000). max response, %. PI5P4Kalpha enzyme, ADP-Glo luminescence, 60 min; hits give low values. AID 652105; active = max response of -50% or lower; inconclusive = between -30% and -50%; inactive = -30% or higher; also: value at the top dose of about 77 µM; % is scaled to controls: 0 for no effect and ±100 for the full control effect
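Controls without substrate or without enzyme flank wells where PI5P4Kalpha converts substrate using 5 microM ATP (final). Incubation lasts 60 minutes at room temperature; ADP formed is read by ADP-Glo luminescence.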
G9a inh: blocks human histone lysine methyltransferase G9a. Q96KQ7. G9a H3K9 monomethylation, AlphaScreen, 2 h. Potency, µM (titrated, usually from 102 µM), without a hit: at the highest dose activity, negative = inhibition, hits mostly inhibitors. actives 8.8% (n = 350,000). AID 504332; also: potency is read from the fitted curve at half-maximal effect; % is scaled to controls: 0 for no effect and ±100 for the full control effect; nearly all actives have a fitted effect of over 75% in size
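Chemiluminescent proximity detection of H3K9 monomethylation, read after 10 min bead incubation in the dark. Reaction: 20 nM G9a, 500 nM biotin-H3K9 peptide, 20 uM SAM cofactor, 2 h, room temperature, following 15 min enzyme-compound preincubation.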
* = called active by the depositor; ? = inconclusive; . = no result shown; ! = a repeat was not active; [ ] = remark or other dose. Most compounds without a hit are left out; they make up all but 11% or so of the library. Unless noted, calls follow the shape of the dose curve; as a rule, active = well fitted inhibition curve with a large enough effect; inconclusive = small, poorly fitted or top-dose-only effect; inactive = no such curve, though single readings can be large or run the other way.

SMILES | L3MBTL1 inh | BAZ2B block | HP1b chromo inh | JMJD2A Tudor | PI5P4Ka inh | G9a inh
O=c1cc(/N=C/c2coc3cc(Br)ccc3c2=O)[nH]c(=S)[nH]1 | 1% | ? | 9% | -25% | -83* | -44%
CCc1cc(-c2n[nH]c(C)c2-c2ccccc2Cl)c(O)cc1OC | . | ? | 7% | ? | 16 | 40µM*
CN(Cc1ccco1)c1cc(-c2ccc3c(c2)OCO3)ncn1 | . | . | . | . | . | 2%[0.501 µM]
CN=c1scc(-c2ccco2)n1/N=C/c1ccc(O)c(O)c1 | . | 28µM* | ? | -27%[11.4 µM] | ? | 11µM*
CN(C)S(=O)(=O)c1ccc(NC(=O)c2ccccn2)cc1 | 4% | 8% | 27% | -13% | 0 | ?
CCc1nc2cccnc2n1-c1ccc(CC(=O)Nc2cccc(C)c2C)cc1 | . | -12% | 15% | -14% | . | ?
Cc1cccc(NC(=O)/C(C#N)=C\c2cn(CC(=O)O)c3ccccc23)c1 | -6% | ? | 31% | -7% | 7 | 40µM*
O=C1C=CC(=O)N1c1ccc2c(c1)C(NC(=O)C(F)(F)F)c1ccccc1-2 (stereo not given) | . | . | 13µM* | 7.9µM* | ? | .
Cc1ccc(NC(=O)Cn2c(=S)[nH]c3ccccc32)cc1 | . | 0% | ? | -2% | -10 | 3.5µM*
CCn1nc(C)c(C2C(C#N)=C(N)OC3=C2C(=O)CCC3)c1C (stereo not given) | 0% | 12% | 50% | 2% | -5 | 19%[59 µM]
CCOC(=O)CN1CC23C=CC(O2)C(C(=O)NCc2ccc(F)cc2)C3C1=O (stereo not given) | 12% | -2% | 57% | 0% | 2 | 22µM*
Cc1cc(C)cc(NC(=O)C2CCCN(c3nnc(-n4c(C)ccc4C)s3)C2)c1 (stereo not given) | . | -37% | 3% | -30% | . | 0%[59 µM]
N=c1c2c(-c3ccccc3)c(-c3ccccc3)n(Cc3ccccc3)c2ncn1CCCn1ccnc1 | -13% | 50µM* | -10% | ? | 8 | ?
Cc1cccc(NC(=S)NC2CCCC2)n1 | -6%[2.29 µM] | ? | 29% | -27% | -19 | -117%
Nc1nnc(SCC(=O)NNC(=O)c2ccc(Cl)cc2)s1 | 2% | -1% | 23% | -17% | -5 | 8.9µM*
COc1cc2c(cc1OC)n(Cc1cccc(C(F)(F)F)c1)c(=O)n1nc(-c3ccccc3)nc21 | . | -4% | 33% | -10% | . | -26%[59 µM]
CCN(CC)C(=O)c1ccc(S(=O)(=O)NCc2cccnc2)cc1 | . | -1% | 13% | -16% | . | 79µM*
O=S(=O)(c1cc(Br)c(Br)s1)N1CCN(c2ccccc2)CC1 | . | 5% | 54% | 3% | . | -6%[59 µM]
O=C(NCCc1ccc(Cl)cc1)c1nc(-c2cccc(F)c2)n2c1CCCCC2 | . | 11µM* | -23% | 22µM* | . | 25µM*
Cc1cc(Br)ccc1NC(=O)CN1C(=O)C2CC=CCC2C1=O (stereo not given) | -5% | -9% | 7% | ? | 4 | 0.79µM*
COc1ccc(N2Cc3cccc(C(=O)Nc4cccc(F)c4)c3C2=O)cc1 | . | . | -26% | 20µM* | . | -31%[59 µM]
Cc1cc(C(=O)COC(=O)c2nccnc2N)c(C)n1C | -12% | . | -6% | -24% | 6 | -40%
Cc1c(C(=O)O)cccc1-c1ccc(/C=N/Nc2ccc(Br)cc2)o1 | -7% | 50µM* | -13% | ? | -24 | 10µM*
Cc1scc2c1N(C(=O)CN1CCN(C)CC1)c1ccccc1NC2=O | ? | ? | 12% | -12% | -2 | 35µM*!
CCN1CCN(Cc2nc3cc(NC(=O)c4cccc([N+](=O)[O-])c4)ccc3n2CC)CC1 | . | -15% | 22% | -12% | . | -34%[59 µM]
SMILES | L3MBTL1 inh | BAZ2B block | HP1b chromo inh | JMJD2A Tudor | PI5P4Ka inh | G9a inh
CCOc1ccc(NCc2cccn2-c2nnc(N3CCC(C(=O)NCc4ccccc4Cl)CC3)s2)cc1 | . | -19% | 24% | -24% | . | ?
COc1ccc(CCNC(=O)c2ccc3nc(Cc4ccccc4)oc3c2)cc1OC | . | 1% | 26%[57 µM] | -26% | . | -5%[59 µM]
Cc1cc(C)c2c(c1)C1C=CCC1C(C(=O)O)N2 (stereo not given) | . | . | 20µM* | 20µM* | . | .
COc1ccc(/C=N/Nc2nc(C(=O)O)cs2)cc1 | ? | 45µM* | 34% | ? | -63* | 40µM*
Cc1cc(C)nc(SCC(=O)Nc2cc(C)on2)n1 | 38% | 34% | 14% | -14% | . | 7%[59 µM]
CCCCCCCCCCCCC/C=C/[C@@H](O)[C@H](CO)NCCCCCCCC | . | . | . | . | . | -6%[59 µM]
O=C(N/N=C(\Cc1ncc[nH]1)c1ccccc1)c1ccncc1 | . | 8.9µM* | 47% | 40µM* | 3 | -23%
O=C(NNC(=S)NCc1ccccc1)c1cccnc1 | . | 10% | 43% | -24% | -2 | 29%
CCOC(=O)c1ccccc1NC(=O)Cn1c(=O)n(-c2cccc(C)c2)c(=O)c2c1c1cc(C)ccc1n2C | . | 2% | 1% | -13% | . | 3%[59 µM]
O=C(O)c1cccc(NC(=O)c2cc3cc(Br)cc(Br)c3oc2=O)c1 | . | -11% | 7% | -16% | . | -50%[59 µM]
CCOc1cc(N2CCOCC2)c(OCC)cc1NC(=O)Cc1ccccc1OC | -21% | 45µM* | ? | ? | -6 | ?
CCOC(=O)C1CCN(Cc2ccccc2C(F)(F)F)CC1 | 13% | 79µM* | ? | 2.8µM* | . | 16µM*
Cc1ccc([N+](=O)[O-])cc1-c1ccc(/C=C(\C#N)c2[nH]nc(N)c2C#N)o1 | -2% | ? | -24% | ? | -55* | 9%[59 µM]
O=C1/C(=C\c2ccc(-c3ccccc3Cl)o2)SC(=S)N1CC1CCCO1 (stereo not given) | -7% | ? | ? | ? | 10 | ?
O=C(NCCOc1ccccc1F)c1cccc(S(=O)(=O)N2CCN(c3ccccc3)CC2)c1 | -1% | -15% | 13% | -26% | 8 | 40µM*
Cn1cnnc1Sc1nc2ccccc2nc1NS(=O)(=O)c1ccccc1 | 6% | ? | 37% | -14% | . | 50µM*
